# Pf growth 96h – Primary qHTS for delayed death inhibitors of the malarial parasite plastid, 96 hour incubation. P. falciparum luciferase reporter growth, 96 h. Potency, µM (highest dose often 28.7 µM), for the others: top-dose activity change, negative = inhibition, most hits filed as inhibitors. actives 6.9% (n = 320,000). AID 504834, 2011
#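 Luminescence readout: decreased luciferase signal marks inhibited growth of reporter-expressing P. falciparum in infected red cells (2% hematocrit, 0.05% parasitemia final), exposed to compound two generations (96 h, 37 C, 5% CO2).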
# AMA1 RON2 block – qHTS for Inhibitors of AMA1-RON; Towards Development of Antimalarial Drug Lead: Primary Screen. Potency, µM (top dose mostly 58.2 µM), inactives show at the top dose activity change, negative = inhibition, usual class: inhibitors. AlphaScreen AMA1-biotinylated RON2 peptide binding. AID 720542, 2013. actives 0.2% (n = 360,000). Plasmodium falciparum AMA1 (3D7) - RON2 peptide interaction;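 note: 0% = vehicle wells and -100% = peptide control; nearly all actives have a fitted effect of over 45% in size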
#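 AMA1 (3D7) with his tag at 25 nM final met compounds first, then biotinylated RON2 peptide at 25 nM; detection used donor plus acceptor beads, 10 µg/mL apiece, read by AlphaScreen after 30 min at room temperature.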
# Pf growth 48h – Primary qHTS for delayed death inhibitors of the malarial parasite plastid, 48 hour incubation | P. falciparum luciferase growth in erythrocytes, 48 h | AID 504832, 2011 | actives 5.9% (n = 310,000) | Potency, µM (top dose mostly 28.7 µM), for the others: at the highest dose activity change, negative = inhibition, usual class: inhibitors
#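 Luciferase-expressing P. falciparum in infected erythrocytes (2% hematocrit, 0.1% parasitemia final) in RPMI 1640/0.5% Albumax were exposed to compound for 48 hours at 37 C, 5% CO2; growth read as luminescence.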
# HCV inh – qHTS Assay for Inhibitors of Hepatitis C Virus (HCV); AID 651820, 2012; actives 3.4% (n = 340,000); Huh7.5.1 HCVcc-Cre infection, luciferase reporter, 44 h; Potency, µM (top dose mostly 41.8 µM), without a hit: at the highest dose activity change, negative = inhibition, usual class: inhibitors
#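 A cell-based infection assay in which seeded cells (1,000 per well) receive test compound after 4 h, are inoculated with HCVcc-Cre at approximately 0.5 moi, and are incubated 44 h before luminescence detection.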
# Numbers without * were called inactive; ? = inconclusive; nt = no result given; [ ] = another dose, or the depositor's remark. Rows were chosen to be rich in hits. Some 11% of all compounds tested hit in one or more screens of this group. Calls come from the whole dose curve; as a rule, active = well fitted curve in the direction sought with a large enough effect; inconclusive = small, poorly fitted or top-dose-only effect, or another doubt; inactive = no such curve, though single readings can be large; an effect the other way counts as inactive or inconclusive. Unless noted, % is set by controls: 0 for no effect and ±100 for the full control effect; potency is the fitted concentration of half-maximal effect.
SMILES,Pf growth 96h,AMA1 RON2 block,Pf growth 48h,HCV inh
CN(C(=O)Oc1cccc2cccnc12)c1ccccc1,?,-1.6%,-21.6%,10.7%
CCOC(=O)c1nnn(-c2nc(N3CCCC3)nc(N3CCCC3)n2)c1-c1ccccc1,2.3%,0.0%,?,17.8µM*
CCOC(=O)C1(CC2CC2)CCN(Cc2cnc(-c3ccccc3C)nc2)CC1,?,3.9%,13.1µM*,?
COc1ccc(C(=O)Nc2ccccc2Cc2ccccc2)c(OC)c1,?,-15.5%,?,10µM*
CNc1ncnc2c1ncn2[C@H]1CN(Cc2ccc3c(c2)OCO3)C[C@@H](CO)O1,nt,5.2%,nt,nt
O=C(Nc1ccc(CN2CCOCC2)cc1)c1ccc(-c2cccc([N+](=O)[O-])c2)o1,2.62µM*,-5.3%,?,31.6µM*
CCCN1CCN(CCCNC(=O)CN2C(=O)c3cccnc3Oc3ccc(Cl)cc32)CC1,?,-1.8%,-13.3%,24.2%
CNC[C@@H]1OCc2ccccc2-c2ccccc2C(=O)N([C@H](C)CO)C[C@@H]1C,nt,6.7%,nt,nt
O=C1CSC(c2cn(-c3ccccc3)nc2-c2cc3ccccc3oc2=O)N1Cc1ccccc1 (centres undefined),-0.7%,0.0%,nt,12.6µM*
Cc1cccc(CCNCc2c(C(=O)O)c(C)n(-c3ccccc3)c2C)c1,16.1%,-8.2%,-18.1%,?
CCOc1ccc2nc(SCC(=O)N3CCCCCC3)c(C#N)cc2c1,46.5%,2.6%,?,7.94µM*
CCCc1nc2c(C)ccc(C)c2c(N)c1CC,9.28µM*,-12.1%,13.1µM*,?
CC(=O)C1=C(C)NC(SCc2cccc3ccccc23)=C(C#N)C1c1ccco1 (centres undefined),2.94µM*,21.3%,10.4µM*,?
Cc1ccc(C(=O)Cn2c(=N)n(N)c3ccccc32)cc1,292.6%,-4.5%,56.9%,-7.5%
CC(=O)C1=C(C)NC(SCC(=O)c2ccc(Cl)cc2)=C(C#N)C1c1ccco1 (centres undefined),?,38.7%,?,?
COc1ccccc1-n1cnc2c(c1=O)c1nc3ccccc3nc1n2-c1ccc(C)c(C)c1,10.4µM*,0.0%,?,7.94µM*
COc1ccc(-c2c(C)nn3c(N)c(C#N)cnc23)cc1OC,0.329µM*,18.0%,0.415µM*,?
O=[N+]([O-])c1cc(Cl)ccc1N1CCN(c2cccc(C(F)(F)F)c2)CC1,11.7µM*,?,?,-2.6%
CC(=O)c1c(C)[nH]c(C(=O)OCc2ccc(Br)cc2)c1C,46.3%,7.8%,33.5%,4.47µM*
CC(=O)c1cccc(OCC(O)CN2CC=C(c3ccccc3)CC2)c1 (centres undefined),1.85µM*,-22.7%,?,?
Cc1cccc(OCC(=O)Nc2nnc(S(=O)(=O)N3CCCCCC3)s2)c1,11.7µM*,-1.5%,32.8%,6.8%
COCCN1CCN(c2c3c(nc4cc(-c5cccc(F)c5)nn24)CCC3)CC1,?,-3.2%,?,9.6%
Cc1ccc(C(=O)NC(NC(=O)c2ccc(C)cc2)C(Cl)Cl)cc1,?,22.3%,?,?
Cc1ccc(-c2nc(NCc3ccco3)c3ccccc3n2)cc1,2.3%,1.1%,5.6%,?
CN1CCc2cc3c(c4c2[C@H]1[C@H](O)c1ccccc1-4)OCO3,?,-15.3%,1.65µM*,-3.4%[8.37 µM]
SMILES,Pf growth 96h,AMA1 RON2 block,Pf growth 48h,HCV inh
COc1ccc(NC(=S)Nc2cccc(C(F)(F)F)c2)c(C)c1,184.7%,-7.7%,-31.3%[5.75 µM],13.2%
COc1ccc(OC)c(NC(=O)CSc2nnc(Cc3cccn3C)n2CCc2ccccc2)c1,11.7µM*,-29.3%,5.22µM*,nt
O=C(Nc1nnc(C2CC2)s1)c1n[nH]c(=O)c2ccccc12,-13.7%,79.4%,?,7.5%
CCC(C)n1c(=S)[nH]c2c(sc3ccc([N+](=O)[O-])cc32)c1=O (centres undefined),?,75.5%,10.3%,?
CN(C)C1=NP(N(C)C)(N(C)C)=NC(c2ccccc2)=N1,1.65µM*,28.3%,0.0%,7.5%
CCCCCOc1ccc(Br)cc1CSC(=N)N,?,-3.7%,10.4µM*,7.94µM*
COc1cccc(CN2CC(C(=O)NCc3cccc(N4CCCC4)c3)CCC2=O)c1 (centres undefined),?,-2.3%,?,?
COc1ccc(CNC(=O)C2CC(=O)N(C3CCCC3)C2)cc1 (centres undefined),49.5%,3.5%,16.3%,3.1%
COP(=O)(OC)C(Nc1ccccc1)c1ccccc1 (centres undefined),16.5µM*,3.6%,9.5%,6.5%
CCS(=O)(=O)Nc1ccc(C2=NN(C(=O)c3ccccc3)C(c3cccs3)C2)cc1 (centres undefined),?,-0.9%,?,-27.1%
COc1ccc(C)cc1-n1c(N)c(C#N)c(C#N)c1-c1ccc(OC)c(OC)c1OC,50.0%,-5.5%,11.7µM*,-29.4%
CC(=O)Nc1cccc(C(=O)N2CCN(S(=O)(=O)c3ccc(C4CCCCC4)cc3)CC2)c1,nt,-4.2%,nt,?
CCC(CC)C(=O)N1N=C(c2ccc(NS(C)(=O)=O)cc2)CC1c1ccccc1 (centres undefined),?,-7.7%,?,?
CC1=NN(C(=O)c2ccc(Cn3cc([N+](=O)[O-])cn3)cc2)C(O)(C(F)(F)F)C1 (centres undefined),-0.1%,54.9%,5.4%,14.6%
O=C(O)c1cc([N+](=O)[O-])cc([N+](=O)[O-])c1N1CCN(c2cccc(C(F)(F)F)c2)CC1,25.6%,-3.4%,15.5%,13.6%
CC(C(=O)O)n1cc(Cl)cn1 (centres undefined),40.8%,11.1%,5.5%,4.47µM*
CC(=O)c1ccc(OCCCC(=O)OCC(=O)Nc2ccc3[nH]c(=O)[nH]c3c2)cc1,35.3%,14.6%,54.4%,-5.3%
O=C(NCc1ccccc1F)C1CCCN(C(=O)Nc2ccccc2)C1 (centres undefined),14.1%,4.6%,-7.4%,-0.2%
O=C(Cc1ccc(Cl)cc1)NCCCn1ccnc1,?,-2.6%,?,2.8%
CC(NC(=O)/C=C/c1ccco1)c1nc2ccccc2n1Cc1cccc(Cl)c1 (centres undefined),?,17.8%,13.1µM*,?
CN(C)CCN(C(=O)C1=COCCO1)c1nc2ccc(F)cc2s1,nt,-14.7%,nt,2.3%
CCn1c(CNc2cccc(C(F)(F)F)c2)n[nH]c1=S,33.9%,98.4%,4.9%,1.9%
COC(=O)C1CN(C#N)N(c2ccc(Cl)cc2)C12c1ccccc1-c1ccccc12 (centres undefined),18.0%,-9.3%,3.29µM*,3.98µM*
CCOC(=O)CC1C(=O)NCCN1C(=O)c1cc2c(=O)n3ccccc3nc2s1 (centres undefined),10.4µM*,nt,nt,nt
OC1CCCN(c2c3c(nc4cc(-c5cccc(Cl)c5)nn24)CCC3)C1 (centres undefined),0.0%,-7.5%,4.65µM*,?
COc1ccccc1C(=O)NC(=O)COC(=O)c1cccc(NC(C)=O)c1,14.7%,-13.6%,6.2%,9.1%
O=C(Nc1ccccc1C(F)(F)F)c1cc(-c2ccccc2O)on1,0.465µM*,-1.6%,1.04µM*,4.0%
COc1ccccc1N(CC(O)Cn1ccnc1C)S(=O)(=O)c1ccccc1 (centres undefined),54.1%,-6.5%,-8.6%,9.0%
O=C(NCC(c1ccco1)N1CCCC1)c1cccc(NS(=O)(=O)c2ccccc2)c1 (centres undefined),?,12.4%,10.4µM*,-20.1%
